Structures are written as SMILES. The whole screen tested about 39,000 compounds, of which about 3,300 (8.5%) were called active. The entries come from a sample that favours actives as a whole.

For this experiment, the system named is HepG2. The experiment in a line: cytotoxicity call (relative viability < 0.9). Particulars: 10 µM.
`Cc1cc(C)cc(C(=O)N(C)[C@H](Cc2ccc(-c3ccccc3)cc2)C(=O)N[C@@H](Cc2c[nH]c3ccccc23)C(=O)O)c1`: the cytotoxicity call was “inactive”.

As to `Cc1ccc(S(=O)(=O)N(C)C[C@H]2Oc3ccc(NS(C)(=O)=O)cc3CC(=O)N([C@@H](C)CO)C[C@H]2C)cc1`, the cytotoxicity call is “inactive”.

For `C[C@H](CO)N1C[C@H](C)[C@H](CN(C)Cc2ccc(C(=O)O)cc2)Oc2ccc(NC(=O)Nc3ccc(C(F)(F)F)cc3)cc2C1=O`, the cytotoxicity call is “inactive”.

For the compound `C[C@H](CO)N1C[C@H](C)[C@@H](CN(C)S(C)(=O)=O)OCCCC[C@H](C)Oc2ccc(NC(=O)Nc3ccc(C(F)(F)F)cc3)cc2C1=O`, the cytotoxicity call is “inactive”.

With `Cc1ccc(Nc2nnc(-c3ccccc3)c3ccccc23)cc1`, the cytotoxicity call was “active”.

On to `C[C@@H]1CN([C@H](C)CO)C(=O)c2cc(NC(=O)CCN3CCOCC3)ccc2O[C@H]1CN(C)C(=O)Nc1ccccc1`, for which the cytotoxicity call is “inactive”.

Turning to `C[C@@H]1CCCCO[C@H](CN(C)C(=O)Nc2cccc3ccccc23)[C@H](C)CN([C@@H](C)CO)C(=O)c2cc(NS(=O)(=O)c3cn(C)cn3)ccc2O1`, the cytotoxicity call is “inactive”.

Turning to `O=c1c(-c2ccc(O)cc2)coc2c([C@H]3O[C@H](CO)[C@@H](O)[C@H](O)[C@H]3O)c(O)ccc12`, the cytotoxicity call is “inactive”.

`C[C@H]1CN([C@@H](C)CO)C(=O)c2cccc(NS(=O)(=O)c3ccccc3)c2O[C@H]1CN(C)S(=O)(=O)c1ccc(F)cc1`: the cytotoxicity call is “inactive”.

As for `COC(=O)[C@@H](Cc1ccc(-n2cc(C(=O)NO)nn2)cc1)N1CC2=CC(=O)[C@@H](C3CC3)[C@@H]2[C@H]1[C@H](O)Cc1ccccc1`, the cytotoxicity call was “inactive”.

In the case of `C[C@H](CO)N1C[C@H](C)[C@@H](CN(C)Cc2ccc(C(=O)Nc3ccccc3N)cc2)Oc2ccc(NC(=O)Nc3ccc(C(F)(F)F)cc3)cc2C1=O`, the cytotoxicity call is “inactive”.

Consider `Cc1cc2cc3c(C)cc(=O)oc3c(C)c2o1`, for which the cytotoxicity call was “inactive”.

In the case of `O=C(O)C=Cc1ccc(O)c(O)c1`, the cytotoxicity call was “inactive”.

With `COC(=O)[C@H](Cc1ccc(-n2cc(-c3cccc(/C=C/C(=O)NO)c3)nn2)cc1)N1CC2=C[C@H]([C@@H](O)Cc3ccccc3)n3c(=O)n(C)c(=O)n3[C@@H]2[C@@H](C2CC2)O1`, the cytotoxicity call is “active”.

On to `Cc1ccc(S(=O)(=O)Nc2ccc3c(c2)C(=O)N([C@H](C)CO)C[C@H](C)[C@H](CN(C)C(=O)Nc2ccc(C(F)(F)F)cc2)OCCCC[C@@H](C)O3)cc1`, for which the cytotoxicity call was “inactive”.

Turning to `COc1ccc(CN(C)C[C@@H]2Oc3c(NC(=O)Nc4cccc5ccccc45)cccc3C(=O)N([C@H](C)CO)C[C@@H]2C)cc1`, the cytotoxicity call is “inactive”.

For the compound `C=CCOC(=O)[C@H]1[C@@H]2C(=O)O[C@@H](c3ccccc3)[C@@H](c3ccccc3)N2[C@@H](c2ccc(OCCOC(=O)[C@H]3C[C@H]4C(=O)NCC(=O)N4[C@H]3c3cccc(OCCO)c3)cc2)[C@]12C(=O)Nc1ccc(I)cc12`, the cytotoxicity call is “inactive”.

Turning to `COc1ccc([C@@H](N)c2ccccc2)cc1`, the cytotoxicity call was “inactive”.

For `C[C@@H]1CN([C@@H](C)CO)S(=O)(=O)c2ccc(C3=CCCC3)cc2O[C@H]1CN(C)S(=O)(=O)c1ccc(F)cc1`, the cytotoxicity call is “inactive”.

As to `C[C@H](CO)N1C[C@H](C)[C@@H](CN(C)C(=O)Nc2cccc3ccccc23)Oc2c(NC(=O)Nc3cccc4ccccc34)cccc2C1=O`, the cytotoxicity call was “inactive”.

As for `O=C(C=Cc1ccccc1)c1ccc(O)cc1`, the cytotoxicity call is “active”.

On to `C[C@@H]1CN([C@H](C)CO)C(=O)c2c(c3ccccc3n2C)-c2ccccc2CO[C@@H]1CN(C)Cc1ccccc1`, for which the cytotoxicity call was “active”.

Consider `COc1ccc(CC[C@@H](OC(=O)[C@H]2CCCCN2C(=O)Cc2ccccc2)c2cccc(OCC(=O)O)c2)cc1OC`, for which the cytotoxicity call is “active”.

With `COc1ccc(CN(C)C[C@H]2OCCCC[C@@H](C)Oc3ccc(NC(=O)Nc4ccc(OC)cc4)cc3C(=O)N([C@H](C)CO)C[C@@H]2C)cc1`, the cytotoxicity call is “inactive”.

On to `C[C@@H]1CCCCO[C@@H](CN(C)Cc2ccncc2)[C@@H](C)CN([C@@H](C)CO)C(=O)c2cc(NC(=O)Nc3ccc(C(F)(F)F)cc3)ccc2O1`, for which the cytotoxicity call was “inactive”.

On to `Cc1ccc(S(=O)(=O)Nc2ccc3c(c2)C(=O)N([C@@H](C)CO)C[C@H](C)[C@H](CN(C)Cc2ccc(C(F)(F)F)cc2)OCCCC[C@@H](C)O3)cc1`, for which the cytotoxicity call is “inactive”.

Turning to `O=C(C[C@H]1CC[C@H]2[C@@H](COC[C@@H](O)CN2C(=O)Nc2ccc(Cl)cc2)O1)NC1Cc2ccccc2C1`, the cytotoxicity call is “active”.

Regarding `Cc1ccc(S(=O)(=O)N(C)C[C@@H]2Oc3ccc(NS(C)(=O)=O)cc3C(=O)N([C@@H](C)CO)C[C@H]2C)cc1`, the cytotoxicity call was “inactive”.

For `C[C@H](CO)N1C[C@H](C)[C@H](CN(C)S(=O)(=O)c2cn(C)cn2)Oc2c(NC(=O)Nc3ccc(F)cc3)cccc2C1=O`, the cytotoxicity call is “inactive”.

`COc1ccccc1OCC(O)CN1CCN(CC(=O)Nc2c(C)cccc2C)CC1.Cl.Cl` (centres undefined): the cytotoxicity call was “inactive”.

Regarding `C=C(NC(=O)C(=C)NC(=O)c1csc(C2=N[C@H]3c4csc(n4)[C@H]4NC(=O)c5csc(n5)[C@H](C(C)(O)[C@@H](C)O)NC(=O)[C@H]5CSC(=N5)C(=CC)NC(=O)[C@H]([C@@H](C)O)NC(=O)c5csc(n5)[C@]3(CC2)NC(=O)[C@H](C)NC(=O)C(=C)NC(=O)[C@H](C)NC(=O)[C@H]([C@H](C)CC)N[C@@H]2C=Cc3c([C@H](C)O)cc(nc3[C@H]2O)C(=O)O[C@@H]4C)n1)C(N)=O` (some centres undefined), the cytotoxicity call was “active”.

Consider `CC(C)=CCC1=C(O)C(=O)c2ccccc2C1=O`, for which the cytotoxicity call is “inactive”.

As to `CCO[C@H]1OC(C(=O)N2CCN(Cc3ccccc3)CC2)=C[C@@H](c2cn(C(C)=O)c3ccccc23)[C@@H]1CCCOC(=O)NCCCCCC(=O)NO`, the cytotoxicity call is “inactive”.

On to `C[C@H](CO)N1C[C@H](C)[C@@H](CN(C)Cc2ccc(C(F)(F)F)cc2)Oc2ccc(NC(=O)CCCCCC(=O)Nc3ccccc3N)cc2C1=O`, for which the cytotoxicity call is “inactive”.

Regarding `C[C@H]1CN([C@@H](C)CO)S(=O)(=O)c2ccc(-c3cccc(C#N)c3)cc2O[C@@H]1CN(C)C(=O)c1ccncc1`, the cytotoxicity call is “inactive”.

As for `Cc1ccc(S(=O)(=O)Nc2ccc3c(c2)CC(=O)N([C@H](C)CO)C[C@@H](C)[C@H](CN(C)C(=O)Nc2cccc4ccccc24)O3)cc1`, the cytotoxicity call is “inactive”.

Regarding `CS(=O)(=O)O.CSc1ccc2c(c1)C(N1CCN(C)CC1)Cc1ccccc1S2` (centres undefined), the cytotoxicity call is “active”.

Consider `C[C@H]1CN([C@@H](C)CO)C(=O)c2cccc(NC(=O)CCCCCC(=O)Nc3ccccc3N)c2O[C@H]1CN(C)CC1CCCCC1`, for which the cytotoxicity call is “inactive”.

Consider `COc1ccc2c3c([nH]c2c1)[C@H](CO)N(C[C@]13CN(CC2CCCCC2)C1)C(=O)Nc1cccc(c1)F`, for which the cytotoxicity call is “active”.

Take `CO[C@@H](C(=O)N(C)C[C@@H]1OCc2ccccc2-c2c(n(C)c3ccccc23)C(=O)N([C@H](C)CO)C[C@@H]1C)c1ccccc1`: the cytotoxicity call was “inactive”.

Take `C[C@@H]1CN([C@H](C)CO)C(=O)Cc2cc(NS(=O)(=O)c3ccc(Cl)cc3)ccc2O[C@@H]1CN(C)C(=O)Nc1ccc(C(F)(F)F)cc1`: the cytotoxicity call is “inactive”.

On to `C[C@@H](O)c1cccc(C(F)(F)F)c1`, for which the cytotoxicity call is “inactive”.

For `Cc1ccc(NC(=O)c2cc(=O)[nH]c(=O)[nH]2)cc1`, the cytotoxicity call was “inactive”.

As for `C[C@@H]1CN([C@H](C)CO)C(=O)c2cc(-c3cccnc3)cnc2O[C@@H]1CN(C)C(=O)Nc1ccc2c(c1)OCO2`, the cytotoxicity call is “inactive”.

For `C[C@@H]1CN([C@H](C)CO)C(=O)Cc2cc(NS(C)(=O)=O)ccc2O[C@@H]1CN(C)S(=O)(=O)c1cn(C)cn1`, the cytotoxicity call is “inactive”.

For `C[C@@H]1CN([C@@H](C)CO)C(=O)c2cc(NC(=O)NC3CCCCC3)ccc2O[C@@H]1CN(C)S(C)(=O)=O`, the cytotoxicity call is “inactive”.

As for `C[C@@H]1CCCCO[C@@H](CN(C)C(=O)Nc2ccc(F)cc2)[C@H](C)CN([C@@H](C)CO)C(=O)c2cc(NS(=O)(=O)c3ccc(Cl)cc3)ccc2O1`, the cytotoxicity call is “inactive”.

For `C[C@@H]1CN([C@@H](C)CO)C(=O)c2cccc(NS(=O)(=O)c3ccccc3)c2O[C@@H]1CN(C)Cc1ccc(-c2ccccc2)cc1`, the cytotoxicity call is “inactive”.

Consider `O=C1CCOC[C@@H]2CCCN12`, for which the cytotoxicity call was “inactive”.

In the case of `CN1CCC[C@H]1CCO`, the cytotoxicity call is “inactive”.

For the compound `O=C(NCc1nc2ccccc2[nH]1)C1=C[C@H](c2ccc(Br)cc2)C[C@H](OCc2ccc(CO)cc2)O1`, the cytotoxicity call is “inactive”.

With `CN(C)c1ncnc2c1ncn2[C@H]1O[C@@H](CO)[C@@H](N)[C@@H]1O`, the cytotoxicity call was “active”.

On to `CSc1nc(=O)c(CCO)c(C)[nH]1`, for which the cytotoxicity call is “inactive”.

As to `COc1ccc(S(=O)(=O)N(C)C[C@H]2Oc3c(NC(=O)C4CC4)cccc3C(=O)N([C@@H](C)CO)C[C@H]2C)cc1`, the cytotoxicity call is “inactive”.

`Cc1noc(C)c1NC(=O)N[C@H]1C=C[C@H](CC(=O)N2CCN(C)CC2)O[C@@H]1CO`: the cytotoxicity call is “inactive”.

With `O=C(C[C@@H]1C[C@@H]2c3cc(NC(=O)NC4CCCC4)ccc3O[C@@H]2[C@H](CO)O1)NCc1ccc2c(c1)OCO2`, the cytotoxicity call was “inactive”.

Regarding `C[C@@H]1CN([C@H](C)CO)C(=O)CCCn2nncc2CO[C@@H]1CN(C)C(=O)Nc1ccc(N2CCN(C)CC2)cc1`, the cytotoxicity call is “inactive”.

`COC(=O)Nc1nc2ccc(Sc3ccccc3)cc2[nH]1`: the cytotoxicity call is “active”.

For `C[C@@H]1CCCCO[C@@H](CN(C)S(=O)(=O)c2ccc(Cl)cc2)[C@@H](C)CN([C@H](C)CO)C(=O)c2cc(NC(=O)c3ccncc3)ccc2O1`, the cytotoxicity call was “inactive”.

`CN(C)CC#Cc1ccc([C@@H]2[C@@H](CO)N3C(=O)CN(C(=O)CN(C)C)C[C@@H]23)cc1`: the cytotoxicity call was “inactive”.

With `COc1ccc(S(=O)(=O)Nc2cccc3c2O[C@@H](CN(C)Cc2ccc(-c4ccccc4)cc2)[C@H](C)CN([C@H](C)CO)C3=O)cc1`, the cytotoxicity call was “inactive”.

Turning to `C[C@@H]1CN([C@@H](C)CO)C(=O)c2cccc(NS(=O)(=O)c3cn(C)cn3)c2O[C@@H]1CN(C)C(=O)Nc1ccc2c(c1)OCO2`, the cytotoxicity call is “inactive”.

As for `C[C@@H]1CN([C@H](C)CO)C(=O)Cc2cc(NC(=O)CCCCCC(=O)Nc3ccccc3N)ccc2O[C@H]1CN(C)Cc1ccc(Cl)c(Cl)c1`, the cytotoxicity call is “inactive”.

As for `Cc1noc(C)c1S(=O)(=O)N(C)C[C@H]1Oc2ccc(NS(=O)(=O)c3ccc(Cl)cc3)cc2CC(=O)N([C@H](C)CO)C[C@H]1C`, the cytotoxicity call was “inactive”.

As to `COCC(=O)N1C[C@H](C)[C@@H](OC)CN(C)C(=O)c2cc(NC(=O)c3ccc(OC)cc3)ccc2OC[C@H]1C`, the cytotoxicity call was “inactive”.

As for `C[C@H]1CN([C@@H](C)CO)C(=O)c2cc(NS(=O)(=O)c3ccc(F)cc3)ccc2O[C@@H]1CN(C)S(C)(=O)=O`, the cytotoxicity call was “inactive”.

On to `C[C@H]1CCCCO[C@H](CN(C)Cc2ccc(Cl)c(Cl)c2)[C@@H](C)CN([C@@H](C)CO)C(=O)c2cc(NC(=O)c3ccccc3)ccc2O1`, for which the cytotoxicity call was “inactive”.

On to `O=C(C[C@@H]1CC[C@H]2[C@@H](COC[C@H](O)CN2S(=O)(=O)c2cccc(F)c2)O1)NCCCN1CCOCC1`, for which the cytotoxicity call was “inactive”.

In the case of `C[C@@H]1CN([C@@H](C)CO)C(=O)c2cc(NS(=O)(=O)c3ccc(Cl)cc3)ccc2O[C@H]1CN(C)Cc1ccc(Cl)c(Cl)c1`, the cytotoxicity call was “active”.
